In PubChem BioAssay (EPA / NIEHS) one finds outcome and AC50 data, which are given here for six molecules.

A structure can be active in one record and inactive in another. Activity calls are given as the source filed them. The calls were made as follows: active = hit-call score of the fitted dose curve at least 0.9, where 1 is the maximum; inactive = score below 0.9.

Assay [1] in a line: ATG_GRE_CIS: Attagene CIS-FACTORIAL HepG2 Assay for human Glucocorticoid Response Elements (GRE) (AID 2282947). The conditions noted are these: HepG2 GRE cis-reporter, Attagene multiplex mRNA; actives raise or lower the signal. The method in brief:
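Transiently transfected HepG2 cells carrying GRE cis-reporter units (endogenous TF activity) dosed 24 h; reporter mRNA quantified by RT-PCR, 6-FAM labelling, HpaI digestion and capillary electrophoresis. Bidirectional fit versus DMSO baseline.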

A short description of assay [2]: ATG_ISRE_CIS: Attagene CIS-FACTORIAL HepG2 Assay for human Interferon Regulatory Factor 1 (IRF1) binding to an Interferon-Stimulated Response Element (ISRE) (AID 2282948). The following applies: HepG2 ISRE cis-reporter (Attagene), mRNA transcription readout; actives raise or lower the signal. The method in brief: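 Transiently transfected HepG2 cells carrying cis-element reporter units, dosed 24 hours. Reporter mRNA quantified by RT-PCR, fluorescent primer extension, HpaI digestion and capillary electrophoresis. Bidirectional fitting relative to DMSO.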

The nature of assay [3]: ATG_M_32_CIS: Attagene CIS-FACTORIAL HepG2 Assay for M32 Transcription Factor (Internal Marker) (AID 2282949).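 Also: background control marker of the multiplexed CIS panel rather than a real target.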 The conditions noted are these: HepG2 Attagene cis-factorial M32 reporter, mRNA; actives raise or lower the signal. The method in brief:
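Fluorescent capillary electrophoresis peaks of HpaI-digested, FAM-labelled RT-PCR reporter products give the signal. Source: transiently transfected human liver HepG2 cells, 24 h after chemical dosing; bidirectional fitting against DMSO.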

Assay [4] in a line: ATG_M_06_CIS: Attagene CIS-FACTORIAL HepG2 Assay for M06 Transcription Factor (Internal Marker) (AID 2282950). The conditions noted are these: HepG2 Attagene CIS-FACTORIAL M06 internal marker reporter; actives raise or lower the signal. The gist of the method: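 Internal background marker within multiplexed cis-reporter HepG2 system. Cells transiently transfected, dosed 24 h; reporter mRNA measured by RT-PCR, HpaI digestion and capillary electrophoresis. Bidirectional fit relative to DMSO.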

Assay [5] concerns the target Hypoxia-inducible factor 1-alpha (Homo sapiens) (UniProt Q16665). As to the kind of experiment: ATG_HIF1a_CIS: Attagene CIS-FACTORIAL HepG2 Assay for human Hypoxia Inducible Factor 1 (HIF1A) (AID 2282951). The conditions noted are these: HepG2 Attagene cis-factorial HIF1a reporter transcription; actives raise or lower the signal. The gist of the method: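 Cis-element reporter constructs were transiently transfected into HepG2 cells, which were treated for 24 h; reporter RNA was reverse-transcribed, amplified, labelled and resolved by capillary electrophoresis.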

Assay [6] addresses Hepatocyte nuclear factor 6 (Homo sapiens) (UniProt Q9UBC0). As to the kind of experiment: ATG_HNF6_CIS: Attagene CIS-FACTORIAL HepG2 Assay for human Hepatocyte Nuclear Factor 6 (HNF6) (AID 2282952). The following applies: HepG2 Attagene cis-factorial HNF6 reporter transcription; actives raise or lower the signal. The gist of the method: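 Reporter mRNA induction or loss in HepG2 after 24 h exposure; transient cis-MRTU transfection; fragments quantified by capillary electrophoresis; bidirectional analysis, DMSO as negative control.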

A short description of assay [7]: ATG_MRE_CIS: Attagene CIS-FACTORIAL HepG2 Assay for human Metal Responsive Element (MRE) (AID 2282954). The following applies: HepG2 MRE cis-reporter transcription, Attagene multiplex; actives raise or lower the signal. The gist of the method:
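HepG2 cells transiently transfected with cis-element-driven reporter units; mRNA measured 24 h after dosing. Reporter transcripts quantified by RT-PCR, FAM labelling, HpaI digestion and capillary electrophoresis; bidirectional fit versus DMSO.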

Assay [8] in a line: ATG_PBREM_CIS: Attagene CIS-FACTORIAL HepG2 Assay for human Phenobarbital-responsive Enhancer Module (PBREM) (AID 2282955). The following applies: HepG2 PBREM cis-reporter, Attagene multiplexed transcription; actives raise or lower the signal. The gist of the method: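 Multiplexed cis-reporter readout in human hepatoma HepG2 cells; PBREM-regulated transcript quantified after 24 h exposure by fluorescent RT-PCR fragment analysis. Signal changes up or down fitted relative to DMSO.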

A short description of assay [9]: ATG_PXRE_CIS: Attagene CIS-FACTORIAL HepG2 Assay for human Pregnane X Receptor Element (PXRE) (AID 2282957). The following applies: HepG2 Attagene CIS-FACTORIAL PXRE reporter, mRNA; actives raise or lower the signal. The gist of the method:
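Transiently transfected HepG2 cells were dosed and incubated for 24 h. RNA was then isolated, DNase-treated, reverse-transcribed and reporter sequences amplified. Labeled, HpaI-digested fragments were quantified by capillary electrophoresis against DMSO.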

A short description of assay [10]: ATG_PPRE_CIS: Attagene CIS-FACTORIAL HepG2 Assay for human Peroxisome Proliferator-activated Response Element (PPRE) (AID 2282958). The following applies: HepG2 PPRE cis-element reporter, Attagene transcription factor profiling; actives raise or lower the signal. The gist of the method:
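DMSO served as negative control and baseline for bidirectional curve fitting. Signal came from PPRE-regulated reporter mRNA in HepG2 cells, measured 24 h post-dosing by RT-PCR, 6-FAM primer extension and capillary electrophoresis.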

The nature of assay [11]: ATG_RORE_CIS: Attagene CIS-FACTORIAL HepG2 Assay for human RAR-related Orphan Receptor Element (RORE) (AID 2282959). The following applies: HepG2 Attagene cis-factorial RORE reporter, mRNA; actives raise or lower the signal. The gist of the method:
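Transfect HepG2 with MRTUs; treat 24 h; extract RNA; RT with oligo(dT); PCR with reporter-specific primers; 6-FAM primer extension; HpaI digest 2 h at 37 C; capillary electrophoresis. Fit vs DMSO, bidirectional.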

Assay [12] can be described thus: ATG_Sox_CIS: Attagene CIS-FACTORIAL HepG2 Assay for human SRY-box transcription factor (SOX) (AID 2282960). The following applies: HepG2 Attagene cis-factorial SOX reporter, mRNA; actives raise or lower the signal. The method in brief:
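Fluorescence-labelled cDNA fragments from reporter transcripts, sized by CE, give the signal. Cells: HepG2, transiently transfected with cis-regulated reporter units. Exposure 24 h; DMSO negative control; bidirectional curve fitting.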

Assay [13] concerns the target Transcription factor Sp1 (Homo sapiens) (UniProt P08047). The assay is described as follows: ATG_Sp1_CIS: Attagene CIS-FACTORIAL HepG2 Assay for human Specificity Protein 1 (Sp1) (AID 2282961). The conditions noted are these: HepG2 Sp1 cis-reporter transcription, actives raise or lower the signal. The gist of the method: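 Chemicals are dosed onto HepG2 cells transfected with multiple cis-promoter reporter constructs, and after 24 h reporter RNA is reverse-transcribed, PCR-amplified and resolved by capillary electrophoresis for fluorescence quantitation; activity is scored up or down against DMSO.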

A short description of assay [14]: ATG_SREBP_CIS: Attagene CIS-FACTORIAL HepG2 Assay for human Sterol Regulatory Element Binding (SREBP) (AID 2282962). The conditions noted are these: HepG2 Attagene cis-factorial SREBP reporter, mRNA; actives raise or lower the signal. The method in brief:
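HepG2 cells transiently transfected with multiplexed cis-promoter reporter units sensing endogenous transcription factors; reporter mRNA measured 24 h after dosing by RT-PCR, 6-FAM labeling, HpaI digestion and capillary electrophoresis. Bidirectional fit versus DMSO.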

The target of assay [15] is Signal transducer and activator of transcription 3 (Homo sapiens) (UniProt P40763). The assay is described as follows: ATG_STAT3_CIS: Attagene CIS-FACTORIAL HepG2 Assay for human Signal Transducer and Activator of Transcription 3 (STAT3) (AID 2282963). The conditions noted are these: HepG2, Attagene cis-factorial STAT3 reporter transcription; actives raise or lower the signal. The method in brief: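 HepG2 cells transiently transfected with multiple cis-element-driven reporter units report endogenous transcription factor activity. After 24 h compound exposure, reporter mRNA is measured by RT-PCR, 6-FAM labelling, HpaI digestion and capillary electrophoresis. Fitted bidirectionally versus DMSO.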
Chain of Signal transducer and activator of transcription 3 (Homo sapiens) (P40763 whole entry, looked up): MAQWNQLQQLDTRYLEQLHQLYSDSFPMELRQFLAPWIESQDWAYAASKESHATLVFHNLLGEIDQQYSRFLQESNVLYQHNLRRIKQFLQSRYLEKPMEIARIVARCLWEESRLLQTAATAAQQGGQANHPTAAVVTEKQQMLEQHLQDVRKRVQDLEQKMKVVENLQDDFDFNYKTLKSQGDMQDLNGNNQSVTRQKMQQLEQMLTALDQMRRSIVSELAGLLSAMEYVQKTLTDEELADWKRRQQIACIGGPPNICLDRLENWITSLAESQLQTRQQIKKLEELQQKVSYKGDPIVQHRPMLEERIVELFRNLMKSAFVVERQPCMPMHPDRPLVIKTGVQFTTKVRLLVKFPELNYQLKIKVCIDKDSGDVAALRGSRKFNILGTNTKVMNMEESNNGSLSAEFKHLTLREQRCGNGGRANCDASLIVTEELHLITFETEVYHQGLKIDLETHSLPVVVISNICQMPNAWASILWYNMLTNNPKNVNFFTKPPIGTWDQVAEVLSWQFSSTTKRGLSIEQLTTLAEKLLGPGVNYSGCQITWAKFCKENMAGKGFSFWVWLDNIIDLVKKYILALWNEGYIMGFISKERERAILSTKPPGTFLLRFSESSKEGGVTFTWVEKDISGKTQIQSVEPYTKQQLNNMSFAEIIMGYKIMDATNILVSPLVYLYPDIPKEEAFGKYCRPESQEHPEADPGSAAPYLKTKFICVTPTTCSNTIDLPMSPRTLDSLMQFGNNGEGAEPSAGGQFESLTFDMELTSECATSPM

A short description of assay [16]: ATG_TCF_b_cat_CIS: Attagene CIS-FACTORIAL HepG2 Assay for human T-Cell-Factor with beta-catenin (TCF/b-cat) (AID 2282965). The following applies: HepG2 TCF/beta-catenin cis-reporter transcription, actives raise or lower the signal. The gist of the method:
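HepG2 cells transiently transfected with cis-promoter-driven multiplexed reporter units; reporter mRNA measured 24 h after dosing by RT-PCR, FAM labelling, HpaI digestion and capillary electrophoresis. Bidirectional fitting relative to DMSO baseline.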

A short description of assay [17]: ATG_TAL_CIS: Attagene CIS-FACTORIAL HepG2 Assay for human TAL Basal Promoter (AID 2282966).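 Also: background control endpoint measuring basal TAL promoter reporter mRNA not a specific factor.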 The following applies: HepG2 Attagene cis-factorial TAL promoter reporter; actives raise or lower the signal. The method in brief:
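Readout: reporter mRNA, fluorescence by CE. System: HepG2, transient multi-reporter transfection, endogenous TF activity. Exposure: 24 h. Analysis: bidirectional, DMSO-normalized; background control.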

Assay [18] in a line: ATG_TA_CIS: Attagene CIS-FACTORIAL HepG2 Assay for human TA Basal Promoter (AID 2282964). The following applies: HepG2 Attagene CIS-factorial TA basal promoter reporter; actives raise or lower the signal. The method in brief:
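HepG2 cells transiently transfected with multiple reporter units under cis promoter elements, reporting endogenous transcription factor activity; this endpoint tracks the TA basal promoter as background control. Reporter mRNA after 24 h dosing measured by RT-PCR/capillary electrophoresis; bidirectional fits versus DMSO.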

The target in assay [19] is Paired box protein Pax-6 (Homo sapiens) (UniProt P26367). As to the kind of experiment: ATG_Pax6_CIS: Attagene CIS-FACTORIAL HepG2 Assay for human Paired Box 6 (PAX6) (AID 2282956). The following applies: HepG2 CIS-FACTORIAL PAX6 reporter transcription, RNA readout; actives raise or lower the signal. The method in brief:
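HepG2 cells transiently transfected with cis-promoter-driven multiplexed reporter units sensing endogenous transcription factor activity; 24 h chemical exposure. Reporter mRNA quantified by RT-PCR, 6-FAM labelling, HpaI digestion and capillary electrophoresis; bidirectional fit versus DMSO baseline.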

Assay [20] deals with Heat shock factor protein 1 (Homo sapiens) (UniProt Q00613). As to the kind of experiment: ATG_HSE_CIS: Attagene CIS-FACTORIAL HepG2 Assay for human Heat Shock Transcription Factor 1 (HSE) (AID 2282953). The following applies: HepG2 HSE cis-reporter, Attagene RNA transcription; actives raise or lower the signal. The gist of the method: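 HepG2 cells transfected with cis-promoter reporter units sensing endogenous transcription factor activity; reporter mRNA quantified 24 h post-dose by RT-PCR and capillary electrophoresis of 6-FAM-labelled products. Bidirectional fitting against DMSO.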
Chain of Heat shock factor protein 1 (Homo sapiens) (Q00613 whole entry, looked up): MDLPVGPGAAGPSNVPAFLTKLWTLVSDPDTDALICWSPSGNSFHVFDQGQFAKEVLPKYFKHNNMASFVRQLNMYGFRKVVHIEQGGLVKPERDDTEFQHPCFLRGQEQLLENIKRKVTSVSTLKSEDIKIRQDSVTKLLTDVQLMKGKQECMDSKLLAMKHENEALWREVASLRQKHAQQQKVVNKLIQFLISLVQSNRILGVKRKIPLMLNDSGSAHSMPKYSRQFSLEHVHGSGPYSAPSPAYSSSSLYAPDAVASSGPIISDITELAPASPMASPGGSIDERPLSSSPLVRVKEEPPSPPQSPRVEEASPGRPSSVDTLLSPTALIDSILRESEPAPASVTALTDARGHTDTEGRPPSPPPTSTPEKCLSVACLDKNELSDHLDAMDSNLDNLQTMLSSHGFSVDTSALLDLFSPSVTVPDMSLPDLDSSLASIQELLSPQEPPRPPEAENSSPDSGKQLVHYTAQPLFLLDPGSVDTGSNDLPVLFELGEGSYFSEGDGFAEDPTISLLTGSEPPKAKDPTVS

Chain of Transcription factor Sp1 (Homo sapiens) (P08047 whole entry, looked up): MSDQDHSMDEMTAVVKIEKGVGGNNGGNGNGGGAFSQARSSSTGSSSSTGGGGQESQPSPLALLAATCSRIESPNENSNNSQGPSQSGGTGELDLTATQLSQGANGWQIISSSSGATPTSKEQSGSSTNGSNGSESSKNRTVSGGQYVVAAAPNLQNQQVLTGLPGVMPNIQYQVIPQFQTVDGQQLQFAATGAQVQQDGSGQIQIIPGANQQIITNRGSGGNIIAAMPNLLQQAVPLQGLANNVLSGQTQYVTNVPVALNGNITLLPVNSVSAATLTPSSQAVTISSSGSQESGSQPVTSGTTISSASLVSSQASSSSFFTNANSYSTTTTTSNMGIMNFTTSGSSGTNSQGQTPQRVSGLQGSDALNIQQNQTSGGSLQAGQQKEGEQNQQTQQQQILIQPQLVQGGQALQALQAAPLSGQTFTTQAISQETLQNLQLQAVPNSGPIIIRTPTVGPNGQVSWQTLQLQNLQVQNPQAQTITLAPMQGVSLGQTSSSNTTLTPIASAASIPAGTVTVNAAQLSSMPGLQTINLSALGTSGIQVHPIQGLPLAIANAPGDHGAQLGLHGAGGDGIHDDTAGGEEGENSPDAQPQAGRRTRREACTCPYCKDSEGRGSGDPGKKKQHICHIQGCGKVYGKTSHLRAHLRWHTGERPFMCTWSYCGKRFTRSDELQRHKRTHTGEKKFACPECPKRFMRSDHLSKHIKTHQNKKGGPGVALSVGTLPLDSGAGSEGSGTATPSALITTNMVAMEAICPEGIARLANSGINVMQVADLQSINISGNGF
Chain of Paired box protein Pax-6 (Homo sapiens) (P26367 whole entry, looked up): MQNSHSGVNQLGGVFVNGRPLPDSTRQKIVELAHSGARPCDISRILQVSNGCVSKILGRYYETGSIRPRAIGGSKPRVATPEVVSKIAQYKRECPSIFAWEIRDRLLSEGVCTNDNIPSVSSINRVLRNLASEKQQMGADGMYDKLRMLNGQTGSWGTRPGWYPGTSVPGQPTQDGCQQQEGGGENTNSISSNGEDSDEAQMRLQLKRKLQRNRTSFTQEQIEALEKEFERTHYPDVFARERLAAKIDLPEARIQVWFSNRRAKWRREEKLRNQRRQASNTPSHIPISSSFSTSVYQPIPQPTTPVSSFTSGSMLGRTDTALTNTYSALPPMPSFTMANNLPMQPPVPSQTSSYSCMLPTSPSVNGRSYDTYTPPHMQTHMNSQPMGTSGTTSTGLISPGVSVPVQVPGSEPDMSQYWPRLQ
Chain of Hypoxia-inducible factor 1-alpha (Homo sapiens) (Q16665 whole entry, looked up): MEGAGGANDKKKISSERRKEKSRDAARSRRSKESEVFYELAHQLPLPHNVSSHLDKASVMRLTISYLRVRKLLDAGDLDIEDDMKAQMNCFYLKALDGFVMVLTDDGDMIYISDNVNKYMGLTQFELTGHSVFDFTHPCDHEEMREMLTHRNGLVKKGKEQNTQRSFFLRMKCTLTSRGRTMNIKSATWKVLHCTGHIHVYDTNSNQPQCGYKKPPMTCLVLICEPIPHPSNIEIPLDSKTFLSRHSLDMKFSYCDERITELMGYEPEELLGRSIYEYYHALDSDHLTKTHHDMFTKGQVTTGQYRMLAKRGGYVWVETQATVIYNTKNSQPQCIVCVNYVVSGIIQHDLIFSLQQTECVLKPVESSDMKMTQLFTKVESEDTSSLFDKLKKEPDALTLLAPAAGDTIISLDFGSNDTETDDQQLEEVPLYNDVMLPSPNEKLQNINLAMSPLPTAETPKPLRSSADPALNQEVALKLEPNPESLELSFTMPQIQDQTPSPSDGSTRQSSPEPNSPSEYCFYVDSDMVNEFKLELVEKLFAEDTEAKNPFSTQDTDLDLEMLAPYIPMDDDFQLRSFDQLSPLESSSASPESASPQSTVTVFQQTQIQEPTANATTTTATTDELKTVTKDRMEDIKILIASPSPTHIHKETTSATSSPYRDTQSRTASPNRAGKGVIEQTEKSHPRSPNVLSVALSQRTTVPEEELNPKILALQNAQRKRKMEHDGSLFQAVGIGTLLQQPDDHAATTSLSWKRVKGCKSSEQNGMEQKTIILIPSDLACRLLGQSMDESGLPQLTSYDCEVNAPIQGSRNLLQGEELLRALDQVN
Chain of Hepatocyte nuclear factor 6 (Homo sapiens) (Q9UBC0 whole entry, looked up, the tested form may be a part): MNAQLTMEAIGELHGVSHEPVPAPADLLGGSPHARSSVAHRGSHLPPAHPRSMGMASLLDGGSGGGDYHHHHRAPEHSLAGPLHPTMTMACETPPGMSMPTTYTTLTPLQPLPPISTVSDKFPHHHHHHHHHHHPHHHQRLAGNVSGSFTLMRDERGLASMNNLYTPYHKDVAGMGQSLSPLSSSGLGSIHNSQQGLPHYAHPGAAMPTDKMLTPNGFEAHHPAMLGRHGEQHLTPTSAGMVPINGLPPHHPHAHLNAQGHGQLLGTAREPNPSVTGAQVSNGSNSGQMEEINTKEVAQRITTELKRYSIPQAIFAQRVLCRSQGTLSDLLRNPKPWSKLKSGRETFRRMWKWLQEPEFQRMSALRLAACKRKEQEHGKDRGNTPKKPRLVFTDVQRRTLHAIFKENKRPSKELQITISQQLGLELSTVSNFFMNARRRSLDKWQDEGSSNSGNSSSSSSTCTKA

With `FC(F)(F)COC(OCC(F)(F)F)OCC(F)(F)F`, the molecule was classed as inactive in assay [1], in [2], in [3], in assay [4], in assay [5] and in [6]. Further, the molecule was classed as inactive in assay [7], in assay [8], in assay [9], in [10], in [11] and in assay [12]. The result in assay [13], in [14], in assay [15], in assay [16] and in assay [17] was inactive.

As to `c1ccc2cc3ccccc3cc2c1`, the result in assay [1], in assay [2], in assay [3], in assay [4], in assay [5] and in assay [6] was inactive. Besides, the molecule was classed as inactive in assay [7], in assay [8], in [9], in assay [10], in [11] and in assay [12]. The call in assay [13], in [14], in [15], in [18], in [16] and in assay [17] was inactive.

The term AC50 denotes the concentration giving half of the maximal activity seen. For `C[C@]12C=CC(=O)C=C1CC[C@H]1[C@@H]3C[C@@H](O)[C@](O)(C(=O)CO)[C@@]3(C)C[C@H](O)[C@@]12F`, the half-maximal activity concentration (AC50) in [1] was 0.14 µM (active). Moreover, the result in assay [2], in assay [3], in assay [4], in assay [5], in assay [6] and in [7] was inactive. The result in [19], in assay [9], in assay [10], in assay [11], in [12] and in assay [13] was inactive. For the same molecule, the molecule was called inactive in assay [14], in [15], in [18], in [16] and in assay [17].

For the molecule `Cc1cccc(O)c1C`, the molecule was called inactive in assay [1], in assay [2], in [3], in [4], in [5] and in assay [6]. In addition, the outcome in assay [7], in [8], in assay [19], in assay [9], in assay [10] and in assay [11] was inactive. Moreover, the call in assay [12], in assay [13], in [14], in assay [15], in [16] and in assay [17] was inactive. For the same molecule, in [9], the AC50 is 31.1 µM (active).

Turning to `CCc1cccc(CC)c1N`, the molecule was called inactive in assay [1], in assay [2], in assay [3], in assay [4], in assay [5] and in assay [6]. Moreover, the molecule was called inactive in [20], in assay [7], in [8], in assay [11], in [12] and in assay [13]. Also, the call in assay [14], in assay [15], in [16] and in assay [17] was inactive. For the same molecule, the concentration at half-maximal activity (AC50) in [9] is 27.7 µM (active).

For `C[Si](C)(C)C(F)(F)C(F)(F)C(F)(F)F`, the call in [1], in [2], in assay [3], in assay [4], in assay [5] and in assay [6] was inactive. In addition, the molecule was called inactive in assay [7], in [8], in assay [9], in [10], in assay [11] and in assay [12]. For the same molecule, the outcome in [13], in [14], in [15], in assay [18], in [16] and in assay [17] was inactive.
